A short description of assay [1]: Wnt pathway potentiators raising nuclear beta-catenin – imaging, WNT3A-conditioned medium, mouse C2C12, NPC library, primary screen (AID 1117326; in the data active means nuclear beta-catenin stimulation mostly above about 4.2%, no sharp cut-off; inactive means mostly below about 10%). To be noted: stronger effect = higher value.
Assay [2] in a line: stimulators of insulin release from INS-1E, primary screen, cell-based, 5 mM glucose, NPC library (AID 1117329;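 active means compound raises insulin release from rat beta cells at 5 mM glucose, no numeric limit stated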). To be noted: rat INS-1E insulin secretion, at 10 µM, stronger effect = higher value.
Assay [3] in a line: growth inhibition of GSK3B-pretreated HCT116 cells – cell-based, CellTiter-Glo, 0.2 to 20 µM (AID 1117336;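 active means compounds lowering colon cancer cell viability after pretreatment blocking the GSK3B kinase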). To be noted: HCT116 viability after GSK3B inhibitor, at 20 µM, stronger effect = higher value. (In general: Cellular ATP, detected with luciferase, serves as a proxy for viable cell number.)
Assay [4] is described as follows: inhibition of endothelial tube formation, primary screen, imaging, VEGF stimulated, CD31 staining, tube area, NPC library (AID 1117340;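 active means compound that reduces growth-factor-driven endothelial tube area in a mixed cell culture, no cutoff stated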). To be noted: VEGF-stimulated ADSC/ECFC co-culture, at 10 µM, stronger effect = higher value.
Assay [5] in a line: GLP1 release stimulators, primary, NCI-H716, NPC library (AID 1117341;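 active means compound raises GLP1 secretion from the human gut endocrine cells, with no numeric limit stated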). To be noted: NCI-H716 cells, at 10 µM, stronger effect = higher value.
Assay [6] in a line: HCT116 colon cancer cell growth inhibition, primary screen, CellTiter-Glo luminescence, NPC library (AID 1117342;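 active means compounds that lower survival of HCT116 colon cancer cells in the luminescence readout, no numeric limit stated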). To be noted: at 20 µM (top of the series).
The nature of assay [7]: reduced SW480 viability measured with CellTiter-Glo, NPC library, primary (AID 1117343;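 active means compounds that lower viability of the colon cancer cells in the luminescence readout, with no numeric limit stated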). To be noted: CellTiter-Glo luminescence; at 20 µM (top of the series).
Assay [8] is described as follows: NPC library primary testing for decreased DLD-1 cell viability via CellTiter-Glo (AID 1117346;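 active means compounds that lower survival of DLD-1 colon cancer cells in the luminescence readout, no cutoff given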). To be noted: DLD-1 viability, CellTiter-Glo luminescence; at 20 µM (top of the series).
In assay [9] the target is 6-phosphogluconate dehydrogenase, decarboxylating (Homo sapiens) (UniProt P52209). The assay is described as follows: inhibition of human phosphogluconate dehydrogenase – biochemical, recombinant enzyme, NADPH absorbance, primary screen (AID 1159550;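 active means at least 20% inhibition of 6-phosphogluconate dehydrogenase activity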). To be noted: recombinant 6PGD, NADPH absorbance 341 nm; at 10 µM; stronger effect = higher value.
The nature of assay [10]: modulation of C. elegans fzo-1 (AID 1259413; call rule not given here;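 further: fzo-1 mutant C. elegans worms in liquid wells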). To be noted: C. elegans fzo-1 modulator screen, mean read-out; stronger effect = higher value.
A short description of assay [11]: EMT-state selective cytotoxicity in co-culture – imaging, PC-3E GFP, TEM4-18 mCherry, primary screen (AID 1345086;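 active means compounds killing one labelled cell type while sparing the other, by normalised counts and ratio limits, not self-fluorescent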;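 on all read-outs here: cells exposed to compound for 72 h before imaging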;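 on red/green cell ratio (normalised): normalised mesenchymal count divided by normalised epithelial count so high means epithelial killing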). To be noted: PC-3E GFP / TEM4-18 mCherry co-culture, imaging cell counts, at 1 µM; for red/green cell ratio (normalised): actives lie on both sides, counts scaled to control wells, 1 = unselective.
Assay [12] in a line: MELAS cybrid and Rieske KO viability enhancers – cell-based, MELAS cybrids, Rieske KO mouse fibroblasts, CellTiter-Glo, primary screen (AID 1508586;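 active means mean z-score across replicates of 1.96 or higher in either the MELAS or the Rieske mutant cell line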;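 further: z relative to plate mean and SD of compound and empty wells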). To be noted: low glucose.
The target in assay [13] is NAD(+) hydrolase SARM1 (Homo sapiens) (UniProt Q6SZW1). In words: blocking NAD cleavage by SARM1 SAM-TIR – cell lysate, NAD-Glo luminescence (AID 1508614;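 active means compound whose remaining NAD level is above about 45 nM, limit read from the data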). To be noted: SAM-TIR HEK293T lysate NADase, at 1 µM, stronger effect = higher value.
Assay [14] deals with Mitogen-activated protein kinase 7 (Homo sapiens) (UniProt Q13164). The assay is described as follows: Gal4-ERK5 driven luciferase induction – cell-based, HTS, primary screen (AID 1508626;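 active means luciferase signal above three times the same-plate solvent-only control wells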;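 further: luciferase driven by Gal4-ERK5 fusion binding five Gal4 sites before minimal TATA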). To be noted: HeLa Gal4-ERK5 transactivation, 18 h, at 5 µM, stronger effect = higher value.
A further assay relates to F380Y. In words: BK channel mutant inhibitors and activators – cell-based, U2OS BacMam, thallium flux, beta subunits, selectivity assay, profiling panel (AID 1259406).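 Further: initial slope of Thallos dye fluorescence rise after thallium is added; log ratio against the mean of 0.3% DMSO vehicle wells on the same plate.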 To be noted: U2OS BacMam BK variants, at 30 µM.
A further assay deals with F380Y/beta1. The description is as above. To be noted: U2OS BacMam BK variants, at 30 µM.
The next assay concerns F380Y/beta2Delta. Described as above. To be noted: U2OS BacMam BK variants, at 30 µM.
In a further assay the test system is F380Y/beta4. The description is as above. To be noted: U2OS BacMam BK variants, at 30 µM.
The target in assay [15] is Calcium-activated potassium channel subunit alpha-1 (Homo sapiens) + Leucine-rich repeat-containing protein 26 (Homo sapiens) (UniProt Q12791+Q2I0M4). Described as above. To be noted: U2OS BacMam BK variants, F380Y/Slo1WT/gamma1, at 30 µM.
[16] abbreviates: measured here: epithelial PC-3E GFP cell survival.
The mark [17] stands for this setting: measured here: mesenchymal TEM4-18 mCherry cell survival.
The mark [18] stands for this setting: MELAS cybrid survival, CellTiter-Glo 48 h, stronger effect = higher value.
The mark [19] stands for this setting: Rieske KO mouse fibroblast survival, CellTiter-Glo 72 h.

Values joined by “and” are separate entries in the source; they are usually repeats but may differ in a detail not shown here. Equal entries are not always repeated. Active and inactive are the calls of the source.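 How the source made its calls, unless noted: active means thallium flux through the channel raised or lowered by more than 3 SD from vehicle-only wells, actives on both sides; inactive means the rest.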

6-phosphogluconate dehydrogenase, decarboxylating (Homo sapiens), sequence (P52209 whole entry, looked up): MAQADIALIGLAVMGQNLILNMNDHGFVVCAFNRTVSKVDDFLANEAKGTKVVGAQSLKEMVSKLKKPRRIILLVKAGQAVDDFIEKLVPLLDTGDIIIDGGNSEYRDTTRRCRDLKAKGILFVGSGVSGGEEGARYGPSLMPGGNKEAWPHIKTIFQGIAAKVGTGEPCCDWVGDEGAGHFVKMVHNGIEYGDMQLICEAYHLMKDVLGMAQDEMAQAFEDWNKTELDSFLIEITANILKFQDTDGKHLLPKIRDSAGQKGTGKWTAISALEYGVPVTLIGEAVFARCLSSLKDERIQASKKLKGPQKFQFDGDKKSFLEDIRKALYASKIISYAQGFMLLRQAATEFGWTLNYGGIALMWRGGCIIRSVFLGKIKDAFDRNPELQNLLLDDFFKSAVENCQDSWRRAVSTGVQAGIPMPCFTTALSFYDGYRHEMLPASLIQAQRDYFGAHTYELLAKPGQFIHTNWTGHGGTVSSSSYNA
Mitogen-activated protein kinase 7 (Homo sapiens), sequence (Q13164 whole entry, looked up, the tested form may be a part): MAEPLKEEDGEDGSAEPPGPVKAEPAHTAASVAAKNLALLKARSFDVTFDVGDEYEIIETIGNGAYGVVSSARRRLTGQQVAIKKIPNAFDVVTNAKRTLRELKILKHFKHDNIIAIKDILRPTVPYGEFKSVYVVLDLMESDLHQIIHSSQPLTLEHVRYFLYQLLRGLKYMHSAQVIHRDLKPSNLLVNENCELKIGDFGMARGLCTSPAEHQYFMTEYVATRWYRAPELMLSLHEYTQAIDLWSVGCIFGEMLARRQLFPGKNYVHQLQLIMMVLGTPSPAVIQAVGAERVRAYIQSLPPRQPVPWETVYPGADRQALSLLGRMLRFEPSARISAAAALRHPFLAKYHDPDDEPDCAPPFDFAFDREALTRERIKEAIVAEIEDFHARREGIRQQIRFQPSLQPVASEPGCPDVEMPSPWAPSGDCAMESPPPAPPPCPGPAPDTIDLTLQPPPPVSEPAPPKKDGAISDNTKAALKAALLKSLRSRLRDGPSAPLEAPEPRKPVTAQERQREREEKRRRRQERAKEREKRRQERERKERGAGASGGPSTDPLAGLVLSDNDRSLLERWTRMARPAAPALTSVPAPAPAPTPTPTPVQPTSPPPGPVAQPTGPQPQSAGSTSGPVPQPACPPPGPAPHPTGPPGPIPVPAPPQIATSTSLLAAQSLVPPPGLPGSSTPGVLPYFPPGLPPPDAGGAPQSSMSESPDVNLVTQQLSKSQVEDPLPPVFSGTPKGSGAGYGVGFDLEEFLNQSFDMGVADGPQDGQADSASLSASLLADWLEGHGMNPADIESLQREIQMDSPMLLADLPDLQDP
NAD(+) hydrolase SARM1 (Homo sapiens), sequence (Q6SZW1 whole entry, looked up, the tested form may be a part): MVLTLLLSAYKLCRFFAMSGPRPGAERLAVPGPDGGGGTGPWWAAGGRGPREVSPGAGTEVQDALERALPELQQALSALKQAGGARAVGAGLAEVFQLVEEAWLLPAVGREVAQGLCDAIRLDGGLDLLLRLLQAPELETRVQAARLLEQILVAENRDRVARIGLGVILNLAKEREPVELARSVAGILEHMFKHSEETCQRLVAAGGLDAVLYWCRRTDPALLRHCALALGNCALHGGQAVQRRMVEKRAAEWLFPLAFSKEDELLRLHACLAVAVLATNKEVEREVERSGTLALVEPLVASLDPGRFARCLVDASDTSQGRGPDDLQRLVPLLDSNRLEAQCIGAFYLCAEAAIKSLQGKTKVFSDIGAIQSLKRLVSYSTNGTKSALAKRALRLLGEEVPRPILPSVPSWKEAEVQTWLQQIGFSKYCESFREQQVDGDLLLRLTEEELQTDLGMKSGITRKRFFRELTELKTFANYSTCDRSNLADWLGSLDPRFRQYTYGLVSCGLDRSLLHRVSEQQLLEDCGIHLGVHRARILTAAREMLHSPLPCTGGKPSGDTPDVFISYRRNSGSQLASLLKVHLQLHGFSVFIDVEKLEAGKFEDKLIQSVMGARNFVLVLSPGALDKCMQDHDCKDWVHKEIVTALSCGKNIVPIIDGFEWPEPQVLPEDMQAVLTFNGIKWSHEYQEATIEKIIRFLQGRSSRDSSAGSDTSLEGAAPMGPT
Calcium-activated potassium channel subunit alpha-1 (Homo sapiens) + Leucine-rich repeat-containing protein 26 (Homo sapiens), sequence (Q2I0M4 whole entry, looked up, one chain of several): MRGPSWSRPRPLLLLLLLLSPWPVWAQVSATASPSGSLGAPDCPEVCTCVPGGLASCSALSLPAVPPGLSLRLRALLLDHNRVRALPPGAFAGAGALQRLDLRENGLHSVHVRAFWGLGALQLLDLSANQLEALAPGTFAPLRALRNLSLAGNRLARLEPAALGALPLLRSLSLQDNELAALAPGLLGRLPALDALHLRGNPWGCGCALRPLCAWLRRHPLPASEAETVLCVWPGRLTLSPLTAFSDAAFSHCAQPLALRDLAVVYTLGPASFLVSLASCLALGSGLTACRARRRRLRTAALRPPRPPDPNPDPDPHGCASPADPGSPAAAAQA

With `CCC1(c2ccccc2)C(=O)NCNC1=O`, the nuclear beta-catenin stimulation is 0.6% (inactive) in assay [1] (at 10 µM) and 1.4% in [1] (stimulation, at 2 µM). For the same molecule, the insulin secretion stimulation in [2] is -2.2% (inactive). The viability decrease in assay [3] is -8.45% (inactive). Also, the tube area decrease in [4] was 12.9% (inactive). Besides, the GLP1 secretion stimulation in assay [5] was -2% (inactive). The inhibition of viability in [6] was 1% (inactive). Moreover, the viability decrease (inhibition) in assay [7] is -8.1% (inactive); in assay [8], -8.9% (inactive). In assay [9], the inhibition (commonly the share of the control response that was lost under treatment) was 14.9% (inactive). Moreover, the mean signal in assay [10] is 235 (inactive). For the same molecule, the red/green cell ratio (normalised) in assay [11] was 1.02 (inactive). For the same molecule, the normalised cell number in assay [11] (setting [16]) is 1.02; in [11] (setting [17]), 1.05. The z-score was -0.279 (inactive) and 0.626 (inactive) in [12] (setting [18]); 0.595 and -0.386 in assay [12] (setting [19]). Also, the remaining NAD in assay [13] is 10 nM (inactive). The luciferase signal in assay [14] is 60 AU (inactive). The log fold change Tl+ flux is -0.0227 (inactive) with F380Y; 0.00204 (inactive) in the assay on F380Y/beta1; -0.0144 (inactive) in the assay on F380Y/beta2Delta; 0.00245 (inactive) in the assay with F380Y/beta4; 0.023 (inactive) in assay [15].
On to `CCN(CCO)CCCC(C)Nc1ccnc2cc(Cl)ccc12` (centres undefined), for which the nuclear beta-catenin stimulation in [1] (at 10 µM) is 3.8% (inactive); in assay [1] (stimulation, at 2 µM), 4.2%. In addition, the insulin secretion stimulation in assay [2] is 1.6% (inactive). In [3], the viability decrease was 18.3% (inactive). The tube area decrease in [4] was 22.5% (inactive). The GLP1 secretion stimulation in assay [5] was 4.3% (inactive). Besides, in assay [6], the inhibition of viability is 8.93% (inactive). The viability decrease (inhibition) is -0.9% (inactive) in assay [7] and -7.1% (inactive) in assay [8]. Moreover, in [9], the inhibition was 13.2% (inactive). The red/green cell ratio (normalised) in assay [11] was 0.76 (inactive). The normalised cell number was 1.45 in assay [11] (setting [16]) and 1.1 in assay [11] (setting [17]). Also, the z-score was -0.0994 (inactive) in assay [12] (setting [18]) and 0.0866 in assay [12] (setting [19]). For the same molecule, the remaining NAD in assay [13] is 10 nM (inactive). For the same molecule, the luciferase signal in assay [14] is 96 AU (inactive).
As to `NCCCC[C@H](N)C(=O)O`, the nuclear beta-catenin stimulation in assay [1] (at 10 µM) is 1.6% (inactive); in assay [1] (stimulation, at 2 µM), 2%. Further, the insulin secretion stimulation in [2] is -2.1% (inactive). Besides, the viability decrease in assay [3] is 1.2% (inactive). Also, in [4], the tube area decrease was -14.1% (inactive). The GLP1 secretion stimulation in assay [5] is -3.9% (inactive). In assay [6], the inhibition of viability was -2.6% (inactive). In addition, the viability decrease (inhibition) in assay [7] was 12.8% (inactive); in assay [8] it was -0.6% (inactive).
As for `Cc1coc2ccccc2c1=O`, the nuclear beta-catenin stimulation in assay [1] (at 10 µM) was 1.5% (inactive); in [1] (stimulation, at 2 µM), 2.3%. Further, in assay [2], the insulin secretion stimulation was -2.4% (inactive). Besides, in assay [3], the viability decrease is 2.8% (inactive). The tube area decrease in assay [4] is 13.7% (inactive). In [5], the GLP1 secretion stimulation was 3.1% (inactive). Further, in assay [6], the inhibition of viability was -12.2% (inactive). Moreover, the viability decrease (inhibition) in assay [7] is 24.7% (inactive); in assay [8] it was -7.5% (inactive). Also, in [9], the inhibition was 1.24% (inactive).
